Calls of active or inactive are those of the source. Cut-off read from the data, not from the text of the source, unless noted: active = inhibition above about 30%; inactive = the rest.
Target: Nuclear receptor coactivator 3 (Homo sapiens) (UniProt Q9Y6Q9)
Test: NCOA3 GAL4-fusion reporter inhibition – cell-based, luminescence, quadruplicate, confirmation (AID 588792;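 active = mean inhibition over 43.08%, the solvent-only control mean plus 3 SD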;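 note: 0% = DMSO treated cells and 100% = gossypol at 36 µM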)
Settings: HEK293 GAL4-SRC3 luciferase reporter, at 3.6 µM, hits give high values

Chain of Nuclear receptor coactivator 3 (Homo sapiens) (Q9Y6Q9 whole entry, looked up, the tested form may be a part): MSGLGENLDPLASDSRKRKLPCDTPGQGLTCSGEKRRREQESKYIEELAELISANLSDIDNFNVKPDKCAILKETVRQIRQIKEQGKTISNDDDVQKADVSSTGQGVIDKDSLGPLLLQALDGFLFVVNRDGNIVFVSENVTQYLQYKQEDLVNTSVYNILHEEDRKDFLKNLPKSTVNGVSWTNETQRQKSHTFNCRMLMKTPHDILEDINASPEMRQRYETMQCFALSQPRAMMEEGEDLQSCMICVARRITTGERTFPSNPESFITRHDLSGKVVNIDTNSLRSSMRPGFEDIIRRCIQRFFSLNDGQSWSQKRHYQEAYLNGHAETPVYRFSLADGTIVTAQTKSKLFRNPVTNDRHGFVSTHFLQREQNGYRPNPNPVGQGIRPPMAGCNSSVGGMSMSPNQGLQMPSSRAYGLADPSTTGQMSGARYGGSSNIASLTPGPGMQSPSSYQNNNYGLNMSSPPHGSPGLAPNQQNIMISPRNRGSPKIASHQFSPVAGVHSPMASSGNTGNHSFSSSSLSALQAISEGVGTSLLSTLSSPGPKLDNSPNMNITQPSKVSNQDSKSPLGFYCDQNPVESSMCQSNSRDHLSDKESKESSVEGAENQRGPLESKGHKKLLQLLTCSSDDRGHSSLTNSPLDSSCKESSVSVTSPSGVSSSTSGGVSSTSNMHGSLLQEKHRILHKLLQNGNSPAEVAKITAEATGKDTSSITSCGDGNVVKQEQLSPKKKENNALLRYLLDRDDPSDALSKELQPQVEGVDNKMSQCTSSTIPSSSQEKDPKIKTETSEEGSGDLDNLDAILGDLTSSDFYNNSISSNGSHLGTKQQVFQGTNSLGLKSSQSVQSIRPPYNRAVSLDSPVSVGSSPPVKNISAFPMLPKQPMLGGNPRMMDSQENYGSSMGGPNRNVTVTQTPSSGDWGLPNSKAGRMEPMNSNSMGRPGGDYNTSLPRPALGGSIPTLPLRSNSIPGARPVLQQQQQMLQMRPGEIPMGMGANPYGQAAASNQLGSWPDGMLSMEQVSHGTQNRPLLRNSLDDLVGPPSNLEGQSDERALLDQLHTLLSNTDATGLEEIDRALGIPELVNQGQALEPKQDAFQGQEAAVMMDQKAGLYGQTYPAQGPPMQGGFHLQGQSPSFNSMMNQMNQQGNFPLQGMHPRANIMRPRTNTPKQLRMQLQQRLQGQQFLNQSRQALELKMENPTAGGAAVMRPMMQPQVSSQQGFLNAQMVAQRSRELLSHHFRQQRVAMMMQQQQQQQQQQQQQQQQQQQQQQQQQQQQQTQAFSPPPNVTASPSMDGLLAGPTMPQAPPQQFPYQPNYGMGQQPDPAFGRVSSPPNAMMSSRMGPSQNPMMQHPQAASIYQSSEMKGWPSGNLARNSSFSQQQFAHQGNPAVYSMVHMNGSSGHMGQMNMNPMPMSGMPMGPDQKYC

SMILES	inhibition
O=C(OC1C2CCC1C1CN(CCc3ccccc3)CC12)c1ccccc1 (stereo not given)	11.2% (inactive)
Cc1ncoc1C(=O)NC1CCCc2c1cnn2-c1ccc(C(C)(C)C)cc1 (stereo not given)	-0.26% (inactive)
COc1ccc(-n2c(C)cc(C(=O)COc3ccc(C)nc3[N+](=O)[O-])c2C)cc1	14.4% (inactive)
Cc1sc(-c2ccccn2)nc1OC(=O)c1ccc(F)cc1F	13.9% (inactive)
CC1CCc2c(sc(NC(=O)c3ccco3)c2C(=O)O)C1 (stereo not given)	18.1% (inactive)
COc1cccc(/C=N/NC(=O)c2ccc(=O)n(C)c2)c1O	12.1% (inactive)
CC(=O)Nc1cccc(C(=O)/C=C/c2ccc(F)cc2)c1	1.7% (inactive)
COc1ccc(N2CC(C(=O)N/N=C/c3ccccc3)CC2=O)cc1 (stereo not given)	5.28% (inactive)
CC(C)c1nc(Cl)c(C#N)c2c1CCCC2	26% (inactive)
CCN(CC(=O)Nc1ccccc1C(F)(F)F)C(=O)c1ccc(N2C(=O)CCC2=O)cc1	-1.4% (inactive)
COC(=O)c1ccc(NC(=O)Cn2c(-c3nonc3N)nc3ccccc32)cc1	17% (inactive)
CC#CC[N+](C)(C)CCCCCCCCCC	4.4% (inactive)
Cc1ccc(OCC(O)CN2CCN(CC(O)COC(C)C)CC2)c(C(C)(C)C)c1 (stereo not given)	8.73% (inactive)
CCOC(=O)Cc1[nH]nc2c1C(c1cccc(OC)c1OC)C(C#N)=C(N)O2 (stereo not given)	-9.29% (inactive)
CN1CCN(S(=O)(=O)c2cccc(C(=O)N(C)CC(=O)Nc3ccc(Cl)c(Cl)c3)c2)CC1	21% (inactive)
Cc1ccc(S(=O)(=O)N(C)c2ccc(OCC(=O)OCc3c(C)noc3C)cc2)cc1	-4.68% (inactive)
Cc1cc(=O)oc2cc(NC(=O)COc3cccc(C(F)(F)F)c3)ccc12	7.34% (inactive)
COc1ccc(OC)c(N/C=C/C(=O)c2ccccc2)c1	44.8% (active)
Cc1ccc(C(=O)OCC(=O)Nc2sccc2C(N)=O)cc1NC(=O)c1ccco1	18.4% (inactive)
Cc1cc(C(F)(F)F)c(C#N)c(SCC(=O)Nc2nc3ccccc3s2)n1	49.7% (active)

SMILES	inhibition
O=C(NN=Cc1ccccc1O)c1cccc([N+](=O)[O-])c1	52.8% (active)
CCCn1c(N)c(C(=O)CSc2ncc(C(F)(F)F)cc2Cl)c(=O)[nH]c1=O	14.6% (inactive)
C/C(=N\NC(N)=S)C1C2C3CC4C5CC(C42)C1C53 (stereo not given)	28.5% (inactive)
COc1ccc(OC)c(C2C3=C(CCCC3=O)NC3=C2C(=O)CCC3)c1	4.98% (inactive)
CCCN1C(=O)c2ccccc2NC1c1ccc(Cl)c(Cl)c1 (stereo not given)	17.8% (inactive)
CN[C@H]1CCc2cc(OC)c(OC)c(OC)c2-c2ccc(OC)c(=O)cc21	40.5% (inactive)
COc1ccc(S(=O)(=O)NCc2ccncc2)cc1NC(=O)c1ccc(Cl)cc1	14.2% (inactive)
Cc1ccsc1C(=O)C1CCCN(Cc2cccn2-c2ccc(Cl)cn2)C1 (stereo not given)	-3.2% (inactive)
COC(=O)c1sc(NC(=O)c2cc(-c3ccccc3)nc3ccccc23)c(C#N)c1C	5.32% (inactive)
C=CCc1cc(C(=O)N2CCCCC2)ccc1O	14.5% (inactive)
O=C(c1ccc(S(=O)(=O)Cc2cc(F)ccc2F)c([N+](=O)[O-])c1)N1CCCCC1	-2.8% (inactive)
CCOc1ccc(N2C(=O)C(CC(=O)Nc3ccccc3)N(Cc3ccccn3)C2=S)cc1 (stereo not given)	9.7% (inactive)
O=C(Nc1cccc2ccccc12)OC1C=CS(=O)(=O)C1 (stereo not given)	25.6% (inactive)
COc1ccc(N/N=C(/N=Nc2nc(C)cc(=O)[nH]2)c2ccccc2)cc1	46.6% (active)
CCOC(=O)c1c(C)[nH]c(C(=O)N/N=C\c2ccccc2O)c1C	11.6% (inactive)
COc1ccc(-n2c(-c3ccc(Br)cc3)c[n+]3c2CCCCC3)cc1	-0.37% (inactive)
CC(C)CN=C(NS(=O)(=O)c1ccccc1)C(Cl)(Cl)Cl	24.3% (inactive)
O=C1/C(=C/c2cccnc2)SC(=S)N1C1CCS(=O)(=O)C1 (stereo not given)	-0.1% (inactive)
O=c1cc(CNc2cc(C(F)(F)F)cc(C(F)(F)F)c2)nc2sccn12	4.27% (inactive)
O=C(CCSc1ccc(Cl)cc1)N1CCN(c2ccc(O)cc2)CC1	3.85% (inactive)

System: transactivating tegument protein VP16 (Human herpesvirus 1), Gal4-VP16 luciferase reporter
Test: repression of VP16-driven luciferase reporter – cell-based, luminescence, high throughput, counter-screen for SRC3 inhibitor project (AID 588794)
Settings: mammalian cells, at 3.6 µM, hits give high values

SMILES	inhibition
O=C(OC1C2CCC1C1CN(CCc3ccccc3)CC12)c1ccccc1 (stereo not given)	18% (inactive)
Cc1ncoc1C(=O)NC1CCCc2c1cnn2-c1ccc(C(C)(C)C)cc1 (stereo not given)	41.8% (active)
COc1ccc(-n2c(C)cc(C(=O)COc3ccc(C)nc3[N+](=O)[O-])c2C)cc1	10.7% (inactive)
Cc1sc(-c2ccccn2)nc1OC(=O)c1ccc(F)cc1F	16.1% (inactive)
CC1CCc2c(sc(NC(=O)c3ccco3)c2C(=O)O)C1 (stereo not given)	36.3% (active)
COc1cccc(/C=N/NC(=O)c2ccc(=O)n(C)c2)c1O	9.91% (inactive)
CC(=O)Nc1cccc(C(=O)/C=C/c2ccc(F)cc2)c1	2.15% (inactive)
COc1ccc(N2CC(C(=O)N/N=C/c3ccccc3)CC2=O)cc1 (stereo not given)	-0.56% (inactive)
CC(C)c1nc(Cl)c(C#N)c2c1CCCC2	37% (active)
CCN(CC(=O)Nc1ccccc1C(F)(F)F)C(=O)c1ccc(N2C(=O)CCC2=O)cc1	2.68% (inactive)
COC(=O)c1ccc(NC(=O)Cn2c(-c3nonc3N)nc3ccccc32)cc1	3.85% (inactive)
CC#CC[N+](C)(C)CCCCCCCCCC	16.9% (inactive)
Cc1ccc(OCC(O)CN2CCN(CC(O)COC(C)C)CC2)c(C(C)(C)C)c1 (stereo not given)	13.2% (inactive)
CCOC(=O)Cc1[nH]nc2c1C(c1cccc(OC)c1OC)C(C#N)=C(N)O2 (stereo not given)	0.25% (inactive)
CN1CCN(S(=O)(=O)c2cccc(C(=O)N(C)CC(=O)Nc3ccc(Cl)c(Cl)c3)c2)CC1	17.9% (inactive)
Cc1ccc(S(=O)(=O)N(C)c2ccc(OCC(=O)OCc3c(C)noc3C)cc2)cc1	-6.86% (inactive)
Cc1cc(=O)oc2cc(NC(=O)COc3cccc(C(F)(F)F)c3)ccc12	-7.4% (inactive)
COc1ccc(OC)c(N/C=C/C(=O)c2ccccc2)c1	17.5% (inactive)
Cc1ccc(C(=O)OCC(=O)Nc2sccc2C(N)=O)cc1NC(=O)c1ccco1	11.5% (inactive)
Cc1cc(C(F)(F)F)c(C#N)c(SCC(=O)Nc2nc3ccccc3s2)n1	37.2% (active)

SMILES	inhibition
O=C(NN=Cc1ccccc1O)c1cccc([N+](=O)[O-])c1	51.8% (active)
CCCn1c(N)c(C(=O)CSc2ncc(C(F)(F)F)cc2Cl)c(=O)[nH]c1=O	-5.96% (inactive)
C/C(=N\NC(N)=S)C1C2C3CC4C5CC(C42)C1C53 (stereo not given)	30% (active)
COc1ccc(OC)c(C2C3=C(CCCC3=O)NC3=C2C(=O)CCC3)c1	-6.31% (inactive)
CCCN1C(=O)c2ccccc2NC1c1ccc(Cl)c(Cl)c1 (stereo not given)	22.1% (inactive)
CN[C@H]1CCc2cc(OC)c(OC)c(OC)c2-c2ccc(OC)c(=O)cc21	-10.4% (inactive)
COc1ccc(S(=O)(=O)NCc2ccncc2)cc1NC(=O)c1ccc(Cl)cc1	4.55% (inactive)
Cc1ccsc1C(=O)C1CCCN(Cc2cccn2-c2ccc(Cl)cn2)C1 (stereo not given)	23.2% (inactive)
COC(=O)c1sc(NC(=O)c2cc(-c3ccccc3)nc3ccccc23)c(C#N)c1C	38.6% (active)
C=CCc1cc(C(=O)N2CCCCC2)ccc1O	19.9% (inactive)
O=C(c1ccc(S(=O)(=O)Cc2cc(F)ccc2F)c([N+](=O)[O-])c1)N1CCCCC1	-0.48% (inactive)
CCOc1ccc(N2C(=O)C(CC(=O)Nc3ccccc3)N(Cc3ccccn3)C2=S)cc1 (stereo not given)	12.2% (inactive)
O=C(Nc1cccc2ccccc12)OC1C=CS(=O)(=O)C1 (stereo not given)	15.6% (inactive)
COc1ccc(N/N=C(/N=Nc2nc(C)cc(=O)[nH]2)c2ccccc2)cc1	30.7% (active)
CCOC(=O)c1c(C)[nH]c(C(=O)N/N=C\c2ccccc2O)c1C	12.8% (inactive)
COc1ccc(-n2c(-c3ccc(Br)cc3)c[n+]3c2CCCCC3)cc1	16.2% (inactive)
CC(C)CN=C(NS(=O)(=O)c1ccccc1)C(Cl)(Cl)Cl	16.1% (inactive)
O=C1/C(=C/c2cccnc2)SC(=S)N1C1CCS(=O)(=O)C1 (stereo not given)	21% (inactive)
O=c1cc(CNc2cc(C(F)(F)F)cc(C(F)(F)F)c2)nc2sccn12	3.94% (inactive)
O=C(CCSc1ccc(Cl)cc1)N1CCN(c2ccc(O)cc2)CC1	28% (inactive)

From PubChem BioAssay
